For experiment [1], the target named is Arylsulfatase A (Homo sapiens) (UniProt P15289). As to the kind of experiment: qHTS screen for enhancers of Arylsulfatase A (ASA1): LOPAC Validation Assay (AID 720538). Further: 0% is about no effect. A digest of the protocol:
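Read-out: fluorescence at Ex=525/Em=598 nm after 1N NaOH final stop. Patient fibroblasts carrying ASA-I179S had 48h compound exposure, then 14h room-temperature pNCS hydrolysis (0.5mM final) in lysis buffer. Signal increase = enhanced activity.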
A general note: In qHTS, concentration-response curves come from the screen itself.

The nature of experiment [2]: qHTS assay for environmental chemicals that activate the Aryl hydrocarbon Receptor (AhR) signaling pathway (AID 651777). Further: nearly all actives have a fitted effect of over 15% in size. Further: potency means the concentration at half of the fitted maximal effect. On activation: % of control where 0% means no effect. Particulars: 1A2-DRE human hepatoma cells, luciferase, 24 h; activation: stronger effect = higher value. A digest of the protocol: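 Quantitative HTS in stably transfected human liver-derived cells whose luciferase gene sits downstream of the CYP1A2 promoter and dioxin response element. After 24 hr exposure at 37 C, One-Glo luminescence was measured.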

Experiment [3] is described as follows: qHTS assay for small molecule agonists of the antioxidant response element (ARE) signaling pathway (AID 651741; active means well fitted activation curve with a large enough effect in the signal ratio; the % refers to the signal ratio; further: potency means the concentration at half of the fitted maximal effect; on activation: % of control where 0% means no effect). Put shortly:
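Reporter: beta-lactamase under ARE, stably in HepG2. Exposure: 16 h, 37 C, compounds delivered in DMSO by pin tool after 5 h cell preincubation. Readout: FRET substrate fluorescence after 2 h at RT.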

Experiment [4] is described as follows: qHTS assay for small molecule activators of the nuclear factor-kappa B (NF-kB) signaling pathway (AID 651749; active means well fitted activation curve with a large enough effect in the signal ratio; the % refers to the signal ratio; further: % of control where 0% means no effect). To be noted: NF-kB-bla ME-180 cells, beta-lactamase FRET ratio, 16 h; stronger effect = higher value. Put shortly:
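Human ME-180 cervical cells with an NF-kB-bla construct; compounds added via 23 nL pin transfer, DMSO as vehicle; incubation 16 hr. Reporter activity measured by FRET disruption.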

Experiment [5] in a line: qHTS assay for small molecule disruptors of the mitochondrial membrane potential - 1 hr assay (AID 651754; calls by dose curve; further: potency means the concentration at half of the fitted maximal effect; nearly all actives have a fitted effect of over 35% in size). A digest of the protocol: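 Loss of mitochondrial potential shifts the cationic dye from red mitochondrial aggregates to green cytoplasmic monomers. Cells (HepG2) are treated with compound for 1 hr before a 30 min dye incubation at 37C.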
Experiment [6] in a line: qHTS assay for small molecule disruptors of the mitochondrial membrane potential - 5 hr assay (AID 651755; calls by dose curve; further: potency means the concentration at half of the fitted maximal effect; nearly all actives have a fitted effect of over 40% in size). Particulars: JC-1-type ratio dye. A digest of the protocol:
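Seed HepG2 overnight, add compound, incubate 5 hr at 37C and 5% CO2, stain 30 min with Mito-MPS, then measure monomer (490/535 nm) and aggregate (540/590 nm) fluorescence.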

Experiment [7] concerns the target Peroxisome proliferator-activated receptor alpha (Homo sapiens) (UniProt Q07869). Nature of the experiment: qHTS assay for small molecule agonists of the peroxisome proliferator-activated receptor alpha (PPARalpha) signaling pathway (AID 651778). Further: % of control where 0% means no effect. Particulars: PathHunter PPARalpha complementation, chemiluminescence, 6 h; max response: stronger effect = higher value. A digest of the protocol: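 Cells plated at 2,000/well and held overnight at 37 C, 5% CO2, then compound added by pin tool for 6 hr; after PathHunter detection reagent and 60 min at room temperature, chemiluminescence from enzyme complementation was read.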

Experiment [8] is described as follows: qHTS assay for small molecule agonists of the antioxidant response element (ARE) signaling pathway measured by Nrf2-dependant transcriptional activity (AID 720636; active means well fitted curve in the direction sought with a large enough effect in the repeat runs; an effect the other way counts as inactive or inconclusive; further: % of control where 0% means no effect). A digest of the protocol: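 Quantitative HTS format in HepG2 cells stably expressing an ARE-luciferase reporter; 16 hr compound treatment at 37 C, luciferase signal detected with ONE-Glo.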
In experiment [9] the target is Tumor necrosis factor (Homo sapiens) (UniProt P01375). As to the kind of experiment: qHTS assay to identify small molecules that stimulate Tumor Necrosis Factor-alpha (TNF-alpha) secretion (AID 651757; active means well fitted curve in the direction sought with a large enough effect in the signal ratio; the % refers to the signal ratio; further: 0% is about no effect). A digest of the protocol: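 Human monocytic THP-1 cells are plated, treated with compound and held at 37 C for 17 hrs. Labeled anti-TNF-alpha antibody mixture is then added; after 3 hr at room temperature, TR-FRET signal reports secreted TNF-alpha.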
Chain of Tumor necrosis factor (Homo sapiens) (P01375 whole entry, looked up): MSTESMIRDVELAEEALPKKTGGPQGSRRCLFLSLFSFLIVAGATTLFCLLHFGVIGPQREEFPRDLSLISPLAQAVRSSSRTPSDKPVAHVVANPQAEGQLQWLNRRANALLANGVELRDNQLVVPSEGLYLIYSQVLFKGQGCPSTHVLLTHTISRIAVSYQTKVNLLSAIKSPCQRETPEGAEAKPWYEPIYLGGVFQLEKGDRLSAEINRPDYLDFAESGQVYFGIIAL

Experiment [10] is described as follows: qHTS assay to identify small molecules that stimulate interleukin-8 (IL-8) secretion (AID 651758; active means well fitted activation curve with a large enough effect in the signal ratio; the % refers to the signal ratio; further: potency means the concentration at half of the fitted maximal effect). Put shortly: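 Quantitative HTS in THP-1 monocytic cells at 2000 cells per well, with 16 hrs compound incubation at 37 C. IL-8 in the medium was then quantified by HTRF immunoassay, read after 1-3 hrs at room temperature.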
For experiment [11], the target named is Nuclear receptor ROR-gamma (Homo sapiens) (UniProt P51449). As to the kind of experiment: qHTS assay for small molecule antagonists of the retinoid-related orphan receptor gamma (ROR-gamma) signaling pathway (AID 651802). Further: potency means the concentration at half of the fitted maximal effect; nearly all actives have a fitted effect of over 60% in size. Put shortly: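 Steps: cells dispensed; compound or DMSO transferred by pin tool; doxycycline added to induce the ROR response element-driven luciferase; plates held 16hr at 37C; ONE-Glo added and luminescence measured.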
Chain of Nuclear receptor ROR-gamma (Homo sapiens) (P51449 whole entry, looked up): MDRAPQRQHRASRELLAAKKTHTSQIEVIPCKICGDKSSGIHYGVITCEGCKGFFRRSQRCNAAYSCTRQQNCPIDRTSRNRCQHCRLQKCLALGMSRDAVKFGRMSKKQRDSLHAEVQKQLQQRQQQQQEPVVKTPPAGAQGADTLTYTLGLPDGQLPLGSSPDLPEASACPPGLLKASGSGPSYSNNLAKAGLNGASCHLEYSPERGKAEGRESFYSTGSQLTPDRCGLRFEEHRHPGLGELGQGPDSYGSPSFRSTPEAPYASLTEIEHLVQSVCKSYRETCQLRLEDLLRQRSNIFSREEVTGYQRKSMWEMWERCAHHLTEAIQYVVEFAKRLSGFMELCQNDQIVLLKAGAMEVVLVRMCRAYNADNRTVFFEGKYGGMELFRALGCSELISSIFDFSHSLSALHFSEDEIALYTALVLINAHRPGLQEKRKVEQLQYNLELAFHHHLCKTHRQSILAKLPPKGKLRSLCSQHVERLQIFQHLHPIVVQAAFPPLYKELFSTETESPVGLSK

Experiment [12] is described as follows: qHTS assay for small molecule activators of the p53 signaling pathway (AID 651743; active means well fitted activation curve with a large enough effect in the signal ratio, not every such curve was filed as active; the % refers to the signal ratio; further: % of control where 0% means no effect). Particulars: HCT-116 p53RE-bla, beta-lactamase FRET ratio, 16 h; activation: stronger effect = higher value. A digest of the protocol: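 Agonist-mode quantitative HTS in HCT-116 cells carrying a p53-response-element beta-lactamase reporter; 16 h compound treatment at 37 C, then FRET substrate loading for 2 h at room temperature and fluorescence read.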

The nature of experiment [13]: Cell Proliferation Assay against the HBL1 Cell Line (AID 651646).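 Further: cells exposed to compound for 48 h before reading.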 To be noted: HBL1 DLBCL cells; at 46.1 µM (top of the series). A digest of the protocol:
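After a 48 h incubation of 500 HBL1 cells/well in phenol red-free RPMI plus 5% FBS, relative luciferase units from CellTiter-Glo gave percent activity against DMSO and 9.2 uM bortezomib (final) controls.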

Experiment [14] can be described thus: Cell Proliferation Assay against the TMD8 Cell Line (Caspase readout at 16 hrs) (AID 651712). A digest of the protocol:
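16 h, 37 °C, TMD8 (500 cells/well), RPMI/5% FBS no phenol red; Caspase-Glo 3/7, 15 min RT, luminescence; %act: DMSO 0, bortezomib 9.2 uM final 100.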

Experiment [15] in a line: Cell Proliferation Assay against the TMD8 Cell Line (Caspase readout at 8 hrs) (AID 651713).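 Further: 0% = DMSO and 100% = 9.2 µM bortezomib caspase signal.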 A digest of the protocol: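 Caspase 3/7 activation in ABC DLBCL TMD8 cells is measured by luminescence after an 8 h compound exposure at 37C. Relative light units are scaled between DMSO (0%) and 9.2 uM final bortezomib (100%).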
The target of experiment [16] is Tyrosine-protein kinase Yes (Homo sapiens) (UniProt P07947). As to the kind of experiment: qHTS for small molecule inhibitors of Yes1 kinase: Primary Screen (AID 686947).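 Further: plate controls were DMSO with enzyme for no effect and no-enzyme DMSO wells for full effect; nearly all actives have a fitted effect of over 60% in size.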 A digest of the protocol:
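ADP-Glo luminescence reports ADP formed by 4 nM Yes1 phosphorylating poly(E4Y) (0.3 mg/mL) with 0.1 mM ATP for 60 min at room temperature, following 20 min compound preincubation; normalised between DMSO wells with and without enzyme.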

Experiment [17] is described as follows: qHTS for small molecule inhibitors of Yes1 kinase: Counter Assay (AID 686950).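 Further: no kinase present so only ADP-Glo detection of a fixed ADP amount is tested; luminescence from ADP-Glo reporting ADP in a fixed ATP and ADP mixture; 0% = DMSO wells with ATP plus ADP and -100% = ATP-only wells without ADP.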 A digest of the protocol: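 Measuring interference with ADP-Glo, the assay ran 60 min at room temperature on an ATP/ADP mix lacking enzyme. Values were normalized to ATP-plus-ADP (maximum) and ATP-only (minimum) DMSO controls.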
The nature of experiment [18]: qHTS for compounds that reverse cellular toxicity of Amyloid beta (A-beta) peptide in yeast: LOPAC Validation Assay (AID 720559).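 Further: plate controls were DMSO for no effect and equimolar ferric chloride plus clioquinol rescue for full effect.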 A digest of the protocol: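 OD600 growth readout after 48 hr at 30 C; A-beta-toxic yeast plus pinned compounds in medium. Normalization: DMSO = negative, equimolar FeCl3 + clioquinol = positive.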
Experiment [19] in a line: qHTS for Activators of Parkin Expression: LOPAC Validation Assay (NLuc Reporter) (AID 720572;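 further: 0% = DMSO and 100% = positive control compound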). Put shortly: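 Cells harboring the Parkin-promoter coincidence reporter were treated for 24 h at seven concentrations. NLuc output was measured sequentially after the FLuc channel and scaled between DMSO and positive control values.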
Experiment [20] is described as follows: qHTS for Activators of Parkin Expression: LOPAC Validation Assay (FLuc Reporter) (AID 720573;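 further: 0% = DMSO and 100% = positive control compounds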). Put shortly:
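FLuc luminescence read-out from a neuronal line expressing a Parkin-promoter-driven coincidence reporter. Cells treated 24 h at 37 C, 5% CO2 with compounds at 7 concentrations; signal increase normalized to DMSO and positive control.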

Structures are written as SMILES. Results filed as inconclusive are left out. The source made the active and inactive calls. Unless noted, the call rests on the fitted dose curve; in most records, active means well fitted curve in the direction sought with a large enough effect; inconclusive means small, poorly fitted or top-dose-only effect, or another doubt; inactive means no such curve, though single readings can be large; an effect the other way counts as inactive or inconclusive.

Chain of Peroxisome proliferator-activated receptor alpha (Homo sapiens) (Q07869 whole entry, looked up): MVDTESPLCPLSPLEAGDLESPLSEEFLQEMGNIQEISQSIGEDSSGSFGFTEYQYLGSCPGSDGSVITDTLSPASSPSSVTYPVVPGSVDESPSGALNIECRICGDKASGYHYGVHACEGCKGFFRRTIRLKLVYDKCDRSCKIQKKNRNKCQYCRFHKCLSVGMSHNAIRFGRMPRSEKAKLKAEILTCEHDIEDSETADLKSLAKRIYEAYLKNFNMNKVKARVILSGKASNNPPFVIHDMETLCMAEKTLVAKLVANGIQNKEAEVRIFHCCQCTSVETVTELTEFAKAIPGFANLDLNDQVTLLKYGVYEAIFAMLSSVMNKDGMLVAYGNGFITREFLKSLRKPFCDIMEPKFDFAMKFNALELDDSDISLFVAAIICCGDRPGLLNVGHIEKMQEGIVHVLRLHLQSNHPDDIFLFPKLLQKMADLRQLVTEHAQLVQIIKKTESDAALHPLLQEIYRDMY
Chain of Arylsulfatase A (Homo sapiens) (P15289 whole entry, looked up): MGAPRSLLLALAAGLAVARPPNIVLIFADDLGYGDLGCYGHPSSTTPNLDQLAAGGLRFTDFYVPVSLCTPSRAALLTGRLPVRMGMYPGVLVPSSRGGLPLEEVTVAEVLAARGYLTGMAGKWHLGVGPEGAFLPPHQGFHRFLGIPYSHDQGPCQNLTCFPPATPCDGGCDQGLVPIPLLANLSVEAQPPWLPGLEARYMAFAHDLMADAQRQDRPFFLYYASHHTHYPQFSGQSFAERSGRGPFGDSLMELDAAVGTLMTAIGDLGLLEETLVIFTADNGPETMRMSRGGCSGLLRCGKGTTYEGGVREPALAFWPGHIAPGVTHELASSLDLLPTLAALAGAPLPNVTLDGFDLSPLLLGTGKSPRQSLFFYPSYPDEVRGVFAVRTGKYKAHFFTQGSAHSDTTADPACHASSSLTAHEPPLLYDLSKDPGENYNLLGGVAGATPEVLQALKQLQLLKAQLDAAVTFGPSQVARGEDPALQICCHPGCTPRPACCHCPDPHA
Chain of Tyrosine-protein kinase Yes (Homo sapiens) (P07947 whole entry, looked up): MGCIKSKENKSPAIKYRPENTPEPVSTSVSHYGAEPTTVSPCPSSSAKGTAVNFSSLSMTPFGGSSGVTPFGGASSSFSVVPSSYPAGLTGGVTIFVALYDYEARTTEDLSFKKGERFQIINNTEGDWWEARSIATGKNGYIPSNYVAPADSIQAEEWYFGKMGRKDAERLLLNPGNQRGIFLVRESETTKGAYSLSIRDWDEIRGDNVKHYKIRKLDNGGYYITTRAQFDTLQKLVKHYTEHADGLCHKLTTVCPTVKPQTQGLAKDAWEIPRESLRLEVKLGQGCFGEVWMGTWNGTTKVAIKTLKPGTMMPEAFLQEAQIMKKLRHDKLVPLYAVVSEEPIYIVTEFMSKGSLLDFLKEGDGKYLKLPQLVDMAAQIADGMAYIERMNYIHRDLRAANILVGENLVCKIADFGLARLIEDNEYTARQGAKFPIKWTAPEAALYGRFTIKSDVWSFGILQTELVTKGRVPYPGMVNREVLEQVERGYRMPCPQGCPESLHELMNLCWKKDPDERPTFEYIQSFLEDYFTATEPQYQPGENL

As for `CC(=O)[C@@]1(O)CC[C@H]2[C@@H]3CCC4=CC(=O)CC[C@]4(C)[C@H]3CC[C@@]21C`, the Potency entry in [1] was “inactive”.
Consider `Nc1c2ccccc2nc2ccccc12`, for which the Potency in experiment [2] is 31.6 µM (active).
Turning to `Oc1ccc(Cl)cc1Cc1cc(Cl)ccc1O`, the Potency in [3] was 18.8 µM (active); in experiment [5] it was 10.6 µM (active); in [6] it was 11.9 µM (active). The activation in experiment [4] is 2.23% (inactive). Also, the max response in experiment [7] was 4.36% (inactive). The Potency result in experiment [8] was “inactive”.
In the case of `O=C(CCl)c1ccc(Cl)cc1Cl`, the activation in experiment [4] was -1.69% (inactive); in experiment [2], 0.547% (inactive). For the same compound, the Potency result in [9] was “inactive”. In addition, the values for the Potency in experiment [10] and in [11] were 3.76 µM (active) and 7.5 µM (active), respectively. Further, the max response in experiment [7] is -0.884% (inactive).
`NC(N)=NC(=O)c1nc(Cl)c(N)nc1N`: the Potency in experiment [3] was 42.2 µM (active). Besides, the Potency entry in [1] was “inactive”.
Turning to `CCC(=O)O[C@H]1CC[C@H]2[C@@H]3CCC4=CC(=O)CC[C@]4(C)[C@H]3CC[C@]12C`, the Potency result in [3] and in [8] was “inactive” each time. The activation in experiment [12] is -1.29% (inactive); in experiment [4] it was -1.92% (inactive); in [2], -0.665% (inactive). In experiment [7], the max response is -1.43% (inactive).
On to `O=C(O)c1nn(Cc2ccc(Cl)cc2Cl)c2ccccc12`, for which the viability, percent of control in experiment [13] came out at 112%. Moreover, the compound was classed as inactive in experiment [14], in experiment [15], in experiment [16], in experiment [17], in experiment [18] and in experiment [20]. For the same compound, the Potency result in experiment [1] and in experiment [19] was “inactive” in each case.
Take `Brc1c(NC2=NCCN2)ccc2nccnc12`: the Potency entry in experiment [1] is “inactive”.
For `C[C@H]1C(=O)O[C@@H]2CCN3CC=C(COC(=O)[C@](C)(O)[C@]1(C)O)[C@H]23`, the Potency entry in [3] and in experiment [8] was “inactive” each time. In addition, the activation in experiment [4] was 0.569% (inactive); in experiment [2], -2.28% (inactive). The max response in experiment [7] was 0.361% (inactive).
In the case of `O=c1n(Cl)c(=O)n(Cl)c(=O)n1Cl`, the activation in [12] is -4.94% (inactive); in experiment [4], -1.25% (inactive); in [2] it was 0.752% (inactive). Also, the max response in experiment [7] is -0.0703% (inactive). The Potency entry in experiment [8] was “inactive”.
As for `CCOC(=O)Nc1ccc(NCc2ccc(F)cc2)nc1N`, the Potency result in experiment [1] was “inactive”.
Consider `O=C(NC(=O)c1c(F)cccc1F)Nc1cc(Cl)c(OC(F)(F)C(F)C(F)(F)F)cc1Cl` (centres undefined), for which the Potency in experiment [3] was 19.3 µM (active). The results for the activation in experiment [12], in [4] and in [2] were 4.35% (inactive), 1.78% (inactive) and 0.163% (inactive), respectively. Also, the max response in experiment [7] is 14.7% (inactive). For the same compound, the Potency entry in experiment [8] was “inactive”.
On to `COCC(=O)N(c1c(C)cccc1C)C(C)C(=O)OC` (centres undefined), for which the Potency result in experiment [3] and in experiment [8] was “inactive” in each case. In addition, the results for the activation in [12] and in experiment [2] were -5.17% (inactive) and 3.48% (inactive), respectively. The max response in experiment [7] was -1.66% (inactive).

Source of the values: PubChem BioAssay (NCATS).
